According to PubChem BioAssay (NCATS):
Results filed as inconclusive are left out. Values without a mark were called inactive. The call rests on the fitted dose curve; in most records, active means well fitted cell-killing curve with a large enough effect; inconclusive means small, poorly fitted or top-dose-only effect; inactive means no such curve, though single readings can be large or run the other way.

Assay: qHTS of pediatric cancer cell lines to identify multiple opportunities for drug repurposing: Primary screen for Rh30 cells (AID 1347107); further: nearly all actives have a fitted effect of over 75% in size
Settings: Rh30 rhabdomyosarcoma viability, CellTiter-Glo luminescence, 48 h; series mostly up to 46 µM; activity change, negative = cytotoxic: at the top concentration
In short: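 Cells (500-1,000/well) rested 5 h, then received compounds for 48 h; metabolically active cells were measured by CellTiter-Glo luminescence. Final concentrations spanned up to 46 µM (MIPE, 11-point) or 0.59 nM-46 µM (NPC, 8-point) in primary screens, 11-point in follow-ups.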
On the % scale 0 is the no-effect control and ±100 the full control effect.

Row | SMILES | activity change, negative = cytotoxic
1 | CN1C(=O)CC[C@H]1c1cccnc1 | 23.5%
2 | CN(C)CCCN1c2ccccc2Sc2ccccc21 | 23.9%
3 | CCCN(CCC)C(=O)C(CCC(=O)O)NC(=O)c1ccccc1 (stereo not given) | 16.5%
4 | Cc1nc2sccn2c(=O)c1CCN1CCC(=C(c2ccc(F)cc2)c2ccc(F)cc2)CC1 | 20.4%
5 | Brc1c(NC2=NCCN2)ccc2nccnc12 | 2.72%
6 | CC(C)(C)NCC(O)c1cc(O)cc(O)c1 (stereo not given) | 14.8%
7 | COCCc1ccc(OCC(O)CNC(C)C)cc1 (stereo not given) | 21%
8 | CN(C)CC[C@@H](c1ccc(Br)cc1)c1ccccn1 | 24.2%
9 | C[C@]12CCC(=O)C=C1CC[C@@H]1[C@@H]2C(=O)C[C@@]2(C)[C@H]1CC[C@]2(O)C(=O)CO | 26.2%
10 | OC(CCN1CCCCC1)(c1ccccc1)C1CCCCC1 (stereo not given) | 14.4%
11 | C[N+](C)(C)CCCCCCCCCC[N+](C)(C)C | 20.9%
12 | COc1ccc2c(c1OC)C(=O)O[C@@H]2[C@H]1c2c(cc3c(c2OC)OCO3)CCN1C | 10.4%
13 | CCCN1C[C@H](CSC)C[C@@H]2c3cccc4[nH]cc(c34)C[C@H]21 | 18.1%
14 | CC(=O)OCC1=C(C(=O)O)N2C(=O)[C@@H](NC(=O)Cc3cccs3)[C@H]2SC1 | 26.8%
15 | NC(Cc1ccc(Cl)cc1)C(=O)O (stereo not given) | 30.5% [at 0.597 µM]
16 | CCN(CC)CC(=O)Nc1c(C)cccc1C | 14.3%
17 | Cc1cc(C)c(/C=C2\C(=O)Nc3ccccc32)[nH]1 | 7.94%
18 | CCN(CC)CCNC(=O)c1cc(S(C)(=O)=O)ccc1OC | 33.2%
19 | CC(N=C(NC#N)Nc1ccncc1)C(C)(C)C (stereo not given) | 6.65%
20 | O=C(O)CP(=O)(O)O | 13.7%
